The list is not random: actives were taken first. Their share in the collection is about 4.2%.
Sfp inh – Sfp phosphopantetheinyl transferase inhibition; Q9F4F7; Biochemical Sfp PPTase activity, qHTS; Potency, µM, usual class: inhibitors; 310,000 tested, 3.5% active;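 further: the enzyme is Sfp with the accession as filed and its product quenches rhodamine fluorescence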
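Reaction rates are the 30-min fluorescence difference (ex 525, em 598 nm) in wells containing 15 nM Sfp, 5 uM rhodamine-CoA and 12.5 uM BHQ-2-YbbR at pH 7.6 with 10 mM MgCl2.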
12-LOX inh – inhibitors of human 12S-lipoxygenase ALOX12. 580,000 tested, 1.1% active. Potency, µM (highest dose often 108 µM), usual class: inhibitors. P18054. purified 12hLO, xylenol orange hydroperoxide absorbance
Target sequence (P18054 whole entry, looked up): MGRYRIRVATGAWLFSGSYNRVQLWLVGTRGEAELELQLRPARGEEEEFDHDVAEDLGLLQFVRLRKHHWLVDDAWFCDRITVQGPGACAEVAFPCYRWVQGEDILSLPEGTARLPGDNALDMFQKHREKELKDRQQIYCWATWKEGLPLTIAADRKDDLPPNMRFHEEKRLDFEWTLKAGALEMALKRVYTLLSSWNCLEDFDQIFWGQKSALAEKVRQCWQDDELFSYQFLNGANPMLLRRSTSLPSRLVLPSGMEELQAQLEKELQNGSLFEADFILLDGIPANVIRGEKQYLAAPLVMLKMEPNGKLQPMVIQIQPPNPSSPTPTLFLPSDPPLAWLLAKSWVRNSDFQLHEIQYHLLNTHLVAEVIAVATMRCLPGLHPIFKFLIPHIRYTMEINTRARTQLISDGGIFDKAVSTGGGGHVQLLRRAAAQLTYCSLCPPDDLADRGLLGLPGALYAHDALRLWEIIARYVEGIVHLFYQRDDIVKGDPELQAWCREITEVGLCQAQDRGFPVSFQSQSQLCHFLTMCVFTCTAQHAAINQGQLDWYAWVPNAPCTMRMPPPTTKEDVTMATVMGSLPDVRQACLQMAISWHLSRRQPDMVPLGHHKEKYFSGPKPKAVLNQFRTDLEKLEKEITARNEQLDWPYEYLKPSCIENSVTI
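Purified human 12hLO at 150 nM in 25 mM Hepes, 0.01% Triton X-100, pH 7.0, preincubated 15 min at room temperature with compound. Reaction started with 40 uM arachidonic acid, 30 min at room temperature. Hydroperoxide measured by Fe-xylenol orange, 573/405 nm absorbance ratio.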
PLK1 PBD inh – PLK1 (human) polo-box domain binding inhibition; P53350; 360,000 tested, 2.8% active; Potency, µM, hits mostly inhibitors; Plk1 PBD binding of FITC phosphopeptide, fluorescence polarization; further: series mostly up to about 57 µM; nearly all actives have a fitted effect of over 65% in size
VDR inh – blocks the human vitamin D receptor; VDR-SRC2-3 peptide fluorescence polarization, 2 h; 400,000 tested, 0.93% active; Potency, µM, actives largely listed as inhibitors; P11473
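Fluorescence polarization assay measuring small-molecule disruption of VDR binding to the coregulator peptide SRC2-3. Compounds were pin-transferred (23 nl) into the reagent mix and incubated 2 h at room temperature before reading.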
Hits are given with their value; - = inactive; ? = inconclusive; . = no result given; [ ] = remark or other dose. The call rests on the fitted dose curve; in most records, active means well fitted curve in the direction sought with a large enough effect; inconclusive means small, poorly fitted or top-dose-only effect, or another doubt; inactive means no such curve, though single readings can be large; an effect the other way counts as inactive or inconclusive.

SMILES	Sfp inh	12-LOX inh	PLK1 PBD inh	VDR inh
Cc1cc(C)cc(C(=O)N(Cc2ccco2)c2c(N)n(Cc3ccccc3)c(=O)[nH]c2=O)c1	.	-	-	-
CCOC(=O)c1c(C)[nH]c(C(=O)CN2CCN(CC)CC2)c1C	79µM	?	-	-
S=C(NCCc1ccccc1)NN=C1CCCCCC1	-	?	27µM	-
O=C(CN1CCOCCOCCN(CC(=O)Nc2ccccc2)CCOCC1)Nc1ccccc1	-	-	-	-
COc1ccccc1OCCCOc1ccc(/C=C2\SC(=O)NC2=O)cc1OC	-	-	?	-
Cc1cc(NC(=O)c2ccc(NC(=O)CC(C)C)cc2)no1	-	-	-	-
Cc1[nH]c2ccccc2c1/C=N/NC(=O)CCC(=O)NCc1ccccc1	-	-	11.9µM	-
CCSc1nnc2c3cc(CC)ccc3n(C)c2n1	-	.	-	-
CC1CCCC(NC(=O)CSc2ccc(F)cc2)C1C (centres undefined)	-	-	-	-
O=C(O)/C=C/c1ccc([N+](=O)[O-])o1	-	-	?	-
CCc1nnc(SCc2nc(-c3cccc(Cl)c3)oc2C)c2cc3sc(C)cc3n12	.	-	.	-
Cc1ccnc(OC(C(=O)O)C(OCc2ccccc2)(c2ccc(F)cc2)c2ccc(F)cc2)n1 (centres undefined)	-	-	27µM	?
CC(C)NC(=O)N1CCC2(CC1)CN(C(=O)C1CCN(C)CC1)Cc1ccccc1O2	.	-[6.33 µM]	.	.
O=C(NNC(=S)Nc1ccccc1)Nc1ccccc1	7.1µM	-	?	-
NC(=O)NC(=O)CC1S/C(=N/N=C2/NC(=O)CS2)NC1=O (centres undefined)	-	-	-	-
CC(C)c1cccc(-c2ccc3c(c2)S(=O)(=O)c2cccc(C(=O)NCc4ccco4)c2C3=O)c1	.	?	42.3µM	-
CCCN(CC(=O)Nc1ccccc1C)C(=O)COc1c(C)cccc1C	.	-	-	-
S=C(CSc1ccccc1)Nc1cccc2ccccc12	.	?	10.6µM	.
O=C(Nc1ccc(Cl)cc1)c1ccc(OCC2CCCO2)cc1 (centres undefined)	-	-	-	-
COc1ccc(OC(C)C(=O)Nc2ccccc2F)cc1 (centres undefined)	-	-	-	-
Cc1cccc(-n2cnc3c(c2=O)c2nc4ccccc4nc2n3Cc2ccco2)c1	3.55µM	?	-	-
CN(C)C(=O)CSc1nnc(-c2cccnc2)n1-c1ccccc1	-	-	-	-
Brc1cccc(-c2nnn3c2nc(NCc2ccc4c(c2)OCO4)c2ccccc23)c1	.	?	.	-
CCc1cccc(CC)c1NC(=O)CSc1nnc(C2CC2)n1C	-	-	-	89.1µM
O=C(CSc1nnc(Cc2ccccc2)n1Cc1ccccc1)NCc1ccco1	-	-	?	-
SMILES	Sfp inh	12-LOX inh	PLK1 PBD inh	VDR inh
Cc1noc(C)c1COC(=O)CCCc1c[nH]c2ccccc12	50µM	-	-	-
Cn1nc(C(C)(C)C)cc1C(=O)NNC(=O)c1cccc(Cl)c1	-	-	-	-
Cc1ccccc1/C=N\NC(=O)c1csnn1	14.1µM	?	-	-
COc1cccc(Nc2nc(-c3cccnc3)cs2)c1	-	-	-	-
N#CC1=C(S)N(c2ccc(F)cc2)C2(CCCCC2)NC1=O	20µM	?	-	?
CC(C)c1ccc(/C=C/C2=NNC(=O)CC2)cc1	-	-	9.47µM	?
COc1ccc(CC(=O)N2N=C(c3ccc(F)cc3)CC2(O)C(F)(F)F)cc1 (centres undefined)	.	-	.	.
COc1cc2c(cc1OC)CN(C(=O)/C=C/c1ccc([N+](=O)[O-])cc1)CC2	-	14µM	-	-
O=C(NCc1ccco1)c1ccc2c(c1)N(Cc1ccccc1)C(=O)CS2	-	-	-	-
CC(C)c1ccc(CNC(=O)c2cccc(C(=O)NCc3ccc(C(C)C)cc3)c2)cc1	.	-	.	.
N#Cc1c2c(c(-c3ccccc3Cl)[nH]c1=S)CCCC2	?	-	16.8µM	-
O=C1Cc2c(-c3ccccc3Cl)n[nH]c2CN1CC1CCOCC1	.	-	.	.
CCOC(=O)c1c(C)[nH]c(C(=O)CSc2nnc(C3CC3)n2N)c1C	-	?	24µM	?
Cc1noc(C)c1C(=O)N(C)Cc1ccccc1	-	-	-	-
Cn1ccc(C(=O)N2CCC3(CC2)CC(=O)N(C/C=C/c2ccccc2)C3)n1	.	-	.	.
O=C(CC1C(=O)NCCN1CC1CCCCC1)NCc1cc(F)ccc1F (centres undefined)	-	-	3.8µM	?
CCCCCCCCCCOc1cc(OCCCCCCCCCC)cc(N(CC(=O)O)CC(=O)O)c1	-	.	.	50.1µM
COc1ccc(CCN(C)C2CCCN(S(=O)(=O)C(C)C)C2)cc1OC (centres undefined)	-	-	-	-
O=C(NC1CCCCC1)C(=S)N1CCCC1	-	-	-	-
N#CCC(=O)Nc1ccc(C(=O)N2CCN(S(=O)(=O)c3ccc4ccccc4c3)CC2)cc1	-	-	-	-
S=c1[nH]nc(-c2cc3c(s2)-c2ccccc2CC3)o1	?	40µM	21µM	?
O=C(c1ccc(F)cc1)N1CC(c2noc(-c3ccccc3)n2)C1	.	-	.	.
Nc1cc(=O)[nH]c(SCC(=O)N2N=C(c3ccc(Cl)cc3)CC2c2ccco2)n1 (centres undefined)	-	40µM	-	-
CCCc1cc(=O)[nH]c(SCC(=O)N(C)Cc2ccccc2)n1	-	-	-	-
CC(C)CC1NC(=S)N(C2CCCCC2)C1=O (centres undefined)	-	-	3µM	-
SMILES	Sfp inh	12-LOX inh	PLK1 PBD inh	VDR inh
COc1ccc(/C([O-])=C(/C(=S)Nc2ccc(C)c(C)c2)n2c[n+](C)c3ccccc32)cc1OC	45µM	?	?	-
Cc1cccc(C)c1NC(=O)COC(=O)c1cc(=O)c2ccccc2o1	-	-	21.2µM	?
CC1C(=O)CCC1(C(=O)O)c1ccccc1 (centres undefined)	-	-	24µM	-
O=C(NC(=S)N(Cc1ccccc1)Cc1ccccc1)C1CCCCC1	-	?	-	-
O=C(Nc1nc2n(n1)C(c1ccccc1)C=C(c1ccc(Cl)cc1)N2)c1ccco1 (centres undefined)	.	-	.	-
COc1cc2[nH]c(=S)n(CCN3CCOCC3)c(=O)c2cc1OC	17.8µM	-	-	-
O=C(NC(=S)NC1CCCC1)c1ccccc1	-	13µM	-	-
COc1ccc(-c2cc(-c3cccc(O)c3)cn3cncc23)cc1	.	15.8µM	.	.
CC1=C(SCCC#N)S/C(=C2\SC(C)=C(SCCC#N)S2)S1	7.9µM	?	12µM	-
CN(C)CC/C=C1\c2cc(F)ccc2CSc2ccccc21	79µM	?	-	-
O=C(NCc1cccnc1)c1ccc(-c2ccccc2[N+](=O)[O-])o1	-	-	-	-
COc1cc(/C=N/Nc2ccc(Cl)nn2)cc(OC)c1O	50µM	?	-	-
CCOC(=O)N1CCc2c(sc(N)c2C#N)C1	56.2µM	?	-	?
Cc1ccc(S(=O)(=O)n2nc(C)c(C#N)c2N)cc1	-	-	27µM	?
Fc1ccc(CCNC(=S)Nc2ccc(Oc3ccccc3)cc2)cc1	.	22µM	.	.

Screens from PubChem BioAssay.
